Assay [1] is described as follows: qHTS assay for small molecules that induce genotoxicity in human embryonic kidney cells expressing luciferase-tagged ATAD5 (AID 651632). Further: nearly all actives have a fitted effect of over 15% in size. In outline:
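Quantitative HTS in HEK293T expressing luciferase-tagged ATAD5, whose levels rise upon DNA damage. Exposure ran 16 hr at 37C and 5% CO2, with luminescence read 30 min after Amplite addition at room temperature.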
For orientation: qHTS replaces the single test concentration by a dilution series.

Assay [2] is described as follows: qHTS assay for small molecule agonists of the p53 signaling pathway - cell viability (AID 651633; calls by dose curve; further: nearly all actives have a fitted effect of over 30% in size; further: potency means the concentration at half of the fitted maximal effect). In outline: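 p53RE-bla cells, seeded at 4,000 per well and rested 5 h at 37 C/5% CO2, received compounds in DMSO for 16 h at 37 C. CellTiter-Glo was then added, and luminescence was read after 30 min at room temperature to gauge cytotoxicity.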
Assay [3] in a line: qHTS assay for small molecules that induce genotoxicity in human embryonic kidney cells expressing luciferase-tagged ATAD5 - cell viability (AID 651634; calls by dose curve; further: nearly all actives have a fitted effect of over 25% in size). In outline:
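After 15.5 hr incubation with compound at 37C, 5% CO2, HEK293T ATAD5-luciferase cells received CellTiter-Fluor reagent; fluorescence intensity was quantified following 30 min at 37C.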

The nature of assay [4]: qHTS assay for small molecule disruptors of the mitochondrial membrane potential - cell viability (AID 720634; calls by dose curve;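 further: human HepG2 liver cancer cells; series mostly up to about 83 µM; nearly all actives have a fitted effect of over 20% in size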). In outline: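 ATP-based luminescent viability readout (CellTiter-Glo, 30 min, room temperature) in HepG2 cells multiplexed with the m-MPI membrane potential dye; compound exposure lasted 1 hr at 37 C.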
The nature of assay [5]: qHTS assay for small molecule disruptors of the mitochondrial membrane potential (AID 720635). Further: potency means the concentration at half of the fitted maximal effect. The gist of the method: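 HepG2 cells (2,000/well) attached overnight at 37C, then took compound for 1 hr at 37C, 5% CO2. Mito-MPS dye was added for 30 min; fluorescence was read at 490/535 nm (monomers) and 540/590 nm (aggregates).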
Assay [6] can be described thus: qHTS assay to test for compound auto fluorescence at 590 nm (red) in HepG2 cells (AID 720674). The gist of the method:
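Intrinsic compound fluorescence in the red window (Ex/Em 540/590 nm) is measured in attached HepG2 cells exposed for 1 hr, DMSO vehicle as baseline, benchmarked to Rose Bengal sodium.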

Assay [7] is described as follows: qHTS assay to test for compound auto fluorescence at 535 nm (green) in HepG2 cells (AID 720675).
A short description of assay [8]: qHTS assay to test for compound auto fluorescence at 460 nm (blue) in HEK293 cells (AID 720678). The gist of the method: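 HEK293 cells (2,000 per well, medium with 10% dialyzed FBS) attached for 4-5 hr at 37C, then received compound and stood overnight at 37C, 5% CO2. Blue fluorescence was read at Ex/Em 405/460 nm and expressed relative to triamterene.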
A short description of assay [9]: qHTS assay to test for compound auto fluorescence at 590 nm (red) in HEK293 cells (AID 720679). In outline:
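HEK293 cells (2,000/well, medium with 10% dialyzed FBS) attached for 4-5 hr at 37C, received 23 nL compound and were incubated overnight at 37C, 5% CO2. Red fluorescence was then read at 540/590nm Ex/Em, referenced to Rose Bengal sodium.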

The nature of assay [10]: qHTS assay to test for compound auto fluorescence at 535 nm (green) in HEK293 cells (AID 720680).
Assay [11] in a line: qHTS assay to test for compound auto fluorescence at 460 nm (blue) in HEK293 cell free culture (AID 720681). In outline:
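Test compounds were pinned into cell-free culture medium (DMEM with 10% FBS) and fluorescence was read directly at Ex/Em 405/460 nm. Signals were expressed as fluorescence equivalents of triamterene, with DMSO vehicle as control.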

The nature of assay [12]: qHTS assay to test for compound auto fluorescence at 535 nm (green) in HEK293 cell free culture (AID 720682). The gist of the method:
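Compounds were pin-transferred into cell-free DMEM with 10% FBS, and green fluorescence was read at excitation 485 nm and emission 535 nm. Intensities were expressed as fluorescein-equivalent values.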

Assay [13] is described as follows: qHTS assay to test for compound auto fluorescence at 590 nm (red) in HEK293 cell free culture (AID 720683). The gist of the method:
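Tox21 10K library compounds were pinned into cell-free DMEM with 10% FBS and fluorescence was read at excitation 540 nm. Activity is expressed as Rose Bengal sodium equivalency.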

The nature of assay [14]: qHTS assay to test for compound auto fluorescence at 590 nm (red) in HepG2 cell free culture (AID 720684). The gist of the method: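 Readout: intrinsic compound fluorescence at 590 nm emission after 540 nm excitation, scaled to Rose Bengal sodium. Matrix was cell-free MEM with 10% FBS; DMSO vehicle wells served as control.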
The nature of assay [15]: qHTS assay to test for compound auto fluorescence at 460 nm (blue) in HepG2 cell free culture (AID 720685). In outline: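 Cell-free plates of MEM plus 10% FBS received 23 nL compound or DMSO vehicle; blue-channel (405/460 nm) intensity scored against triamterene as reference fluorophore.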
A short description of assay [16]: qHTS assay to test for compound auto fluorescence at 535 nm (green) in HepG2 cell free culture (AID 720686).
The target in assay [17] is Glucocorticoid receptor (Homo sapiens) (UniProt P04150). In words: qHTS assay to identify small molecule agonists of the glucocorticoid receptor (GR) signaling pathway (AID 720691; active means well fitted activation curve with a large enough effect in the signal ratio in the repeat runs, not every such curve was filed as active; the % refers to the signal ratio). In outline: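 Cells: GR-bla HeLa, endogenous GR with stably integrated GRE-beta-lactamase reporter. Treatment 18 h, 37 C, compounds delivered in DMSO. Detection via LiveBLAzer B/G FRET substrate, 2 h RT, fluorescence intensity.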

Assay [18] has the same target. In words: qHTS assay to identify small molecule antagonists of the glucocorticoid receptor (GR) signaling pathway (AID 720692; active means well fitted inhibition curve with a large enough effect in the signal ratio in the repeat runs, not every such curve was filed as active; the % refers to the signal ratio). In outline:
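Quantitative HTS in antagonist format: HeLa cells expressing endogenous GR and a stably integrated GRE-bla reporter, stimulated with 5 nM dexamethasone (final) alongside test compounds for 18 h.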

Assay [19] can be described thus: qHTS assay for small molecule agonists of the p53 signaling pathway (AID 651631; calls by dose curve; further: nearly all actives have a fitted effect of over 15% in size; further: potency means the concentration at half of the fitted maximal effect). In outline:
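Readout was fluorescence from the LiveBLAzer FRET substrate, applied for 2 h at room temperature after 16 h compound exposure at 37 °C. Cells were the p53RE-bla HCT-116 line, with beta-lactamase driven by p53 response elements.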

A short description of assay [20]: qHTS assay to test for compound auto fluorescence at 460 nm (blue) in HepG2 cells (AID 720687). In outline: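 Cells (2,000/well in MEM with 10% FBS) attached overnight at 37 C, then were exposed to compound or DMSO for 1 hr at 37 C, 5% CO2. Fluorescence read at Ex/Em 405/460 nm, expressed as triamterene-equivalent signal.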

Where “and” joins values, the source holds several entries; their conditions need not be identical. Identical values can stand only once. A number with no mark means an inactive call. Records with an inconclusive call do not appear. Calls of active or inactive are those of the source. Unless noted, the call rests on the fitted dose curve; in most records, active means well fitted curve in the direction sought with a large enough effect in the repeat runs; inconclusive means weak or mixed curves; inactive means no such curve, though single readings can be large; an effect the other way counts as inactive or inconclusive.

Chain of Glucocorticoid receptor (Homo sapiens) (P04150 whole entry, looked up): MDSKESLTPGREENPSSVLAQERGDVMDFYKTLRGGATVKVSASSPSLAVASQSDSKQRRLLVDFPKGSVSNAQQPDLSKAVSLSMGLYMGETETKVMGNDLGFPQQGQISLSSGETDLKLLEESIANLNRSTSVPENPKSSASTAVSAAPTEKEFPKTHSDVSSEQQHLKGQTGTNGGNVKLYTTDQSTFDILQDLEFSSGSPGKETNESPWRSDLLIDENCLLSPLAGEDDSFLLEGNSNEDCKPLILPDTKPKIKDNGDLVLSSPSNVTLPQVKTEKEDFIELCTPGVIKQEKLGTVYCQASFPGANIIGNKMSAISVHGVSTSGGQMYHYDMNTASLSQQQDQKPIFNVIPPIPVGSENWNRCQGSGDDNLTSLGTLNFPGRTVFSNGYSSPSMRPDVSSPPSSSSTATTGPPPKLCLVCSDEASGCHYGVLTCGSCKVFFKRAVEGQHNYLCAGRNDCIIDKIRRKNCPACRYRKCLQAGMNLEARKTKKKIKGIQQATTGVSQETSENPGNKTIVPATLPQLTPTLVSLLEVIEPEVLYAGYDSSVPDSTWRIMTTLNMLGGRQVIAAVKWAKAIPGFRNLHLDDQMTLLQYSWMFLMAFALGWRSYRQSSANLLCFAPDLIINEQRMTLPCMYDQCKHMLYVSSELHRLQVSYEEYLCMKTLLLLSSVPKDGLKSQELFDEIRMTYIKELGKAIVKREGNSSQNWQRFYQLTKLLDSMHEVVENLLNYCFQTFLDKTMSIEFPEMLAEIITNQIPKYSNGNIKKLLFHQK

Regarding `COc1cc(C(C)(C)C)c(O)c(C(C)(C)C)c1`, the Potency result in assay [1], in assay [2], in [3], in [4], in [8] and in [11] was “inactive” throughout. Also, the Potency result in assay [15], in assay [17] and in assay [18] was “inactive” throughout. Also, the Potency in assay [5] was 27.3 µM (active). Also, the result in assay [6], in assay [7], in assay [9], in assay [10], in [12] and in assay [13] was inactive. Besides, the result in [14] and in [16] was inactive.
With `CN(C(=O)CCCOc1ccc2[nH]c(=O)ccc2c1)C1CCCCC1`, the Potency entry in [19], in assay [2], in [3], in [4], in assay [11] and in assay [15] was “inactive” each time. For the same compound, the Potency result in assay [17] and in assay [18] was “inactive” each time. For the same compound, the compound was called inactive in assay [6], in assay [7], in assay [9], in [13] and in assay [16].
On to `CCOc1nc2cccc(C(=O)O)c2n1Cc1ccc(-c2ccccc2-c2nn[nH]n2)cc1`, for which the Potency entry in [1], in [3], in [4], in assay [8], in assay [11] and in [15] was “inactive” throughout. The Potency entry in assay [20] is “inactive”. Further, the values for the Potency in assay [2] and in [5] were 29.8 µM (active) and 8.41 µM (active), respectively. Moreover, the call in assay [6], in assay [7], in assay [9], in assay [10], in assay [12] and in [13] was inactive. Also, the compound was called inactive in assay [14] and in assay [16].
Consider `CC(C)NCC(O)c1cc(O)cc(O)c1` (stereo not given), for which the Potency entry in assay [1], in assay [2], in assay [3], in [4], in assay [5] and in assay [8] was “inactive” throughout. Moreover, the Potency entry in [11], in assay [15] and in assay [20] was “inactive” each time. Further, the result in [6], in assay [7], in assay [9], in assay [10], in assay [13] and in [16] was inactive.
On to `O=c1[nH]cnc2ccccc12`, for which the Potency result in assay [19], in assay [2], in [4], in assay [5], in [8] and in assay [11] was “inactive” throughout. Moreover, the Potency entry in assay [15], in [20] and in assay [17] was “inactive” throughout. Also, the outcome in assay [6], in assay [7], in assay [9], in assay [10], in [12] and in assay [13] was inactive. In addition, the compound was classed as inactive in [16].
For `O=C1c2cccc(O)c2C(=O)c2c(O)cc(CO)cc21`, the Potency result in [1], in [2], in [3], in [4], in assay [8] and in assay [11] was “inactive” throughout. The Potency result in [15], in [20] and in [17] was “inactive” throughout. In addition, the Potency in [5] was 0.864 µM (active). Also, the call in assay [6], in assay [7], in assay [9], in assay [10], in assay [12] and in [13] was inactive. The result in [14] and in [16] was inactive.
Regarding `O=C(O)Cc1cc(I)c(Oc2ccc(O)c(I)c2)c(I)c1`, the Potency in assay [19] is 4.52 µM (active) and 24.3 µM (active); in assay [2], 3.59 µM (active) and 43.3 µM (active); in assay [5], 68.6 µM (active). Moreover, the Potency entry in [3], in assay [4], in [8], in assay [11], in assay [15] and in [20] was “inactive” in each case. Besides, in [17], the Potency entry was “inactive”. Moreover, the outcome in assay [6], in [7], in assay [9], in [10], in assay [12] and in [13] was inactive. Also, the result in assay [14] and in assay [16] was inactive.
